Reference: PubChem BioAssay (NCATS)
Records with an inconclusive call do not appear. A call without a number means that no potency is given here. Unmarked numbers belong to inactive results. The source made the active and inactive calls. Calls come from the whole dose curve; as a rule, active = well fitted curve in the direction sought with a large enough effect; inconclusive = small, poorly fitted or top-dose-only effect, or another doubt; inactive = no such curve, though single readings can be large; an effect the other way counts as inactive or inconclusive.

Key:
[1] = Primary qHTS for inhibitors of nuclear receptor binding SET domain protein 2 (NSD2) in an isogenic RCH-ACV NSD2 p.E1099K mutant (9B) (AID 1645876); note: nearly all actives have a fitted effect of over 70% in size; note: potency is the fitted concentration of half-maximal effect
[2] = Primary qHTS for inhibitors of nuclear receptor binding SET domain protein 2 (NSD2) in an RCH-ACV wild type WT cells (2C) (AID 1645877); note: nearly all actives have a fitted effect of over 70% in size; note: potency is the fitted concentration of half-maximal effect
[3] = target: Glutathione peroxidase 1 (Homo sapiens) (UniProt P07203); test: Primary qHTS Assay for Inhibitors of Recombinant Selenoprotein Glutathione Peroxidase 1 (GPX1) (AID 1845191); note: nearly all actives have a fitted effect of over 65% in size
Procedure, shortened: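 NADPH consumption tracked by fluorescence at 340/450 nm between t=0 and t=15 min, room temperature. Final mix: 10 nM GPX1, 100 nM glutathione reductase, 1 mM GSH, 0.5 mM NADPH, 0.5 mM cumene hydroperoxide, 0.01% BSA; 30 min compound–enzyme preincubation.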

Sequence of Glutathione peroxidase 1 (Homo sapiens) (P07203 whole entry, looked up): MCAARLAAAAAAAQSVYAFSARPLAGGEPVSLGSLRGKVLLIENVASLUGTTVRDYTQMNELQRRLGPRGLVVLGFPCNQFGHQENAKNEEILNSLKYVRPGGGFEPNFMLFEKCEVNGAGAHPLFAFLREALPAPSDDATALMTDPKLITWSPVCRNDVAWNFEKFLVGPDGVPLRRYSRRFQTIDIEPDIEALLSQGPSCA

## C=C1C(O)C(O)C2(CC3C(C)=CCC4C(C)(CO)CCCC34C)OC2C1O (stereo not drawn)
[1]
  Potency: inactive
[2]
  Potency: inactive
[3]
  Potency: inactive

## CCCCC1CCN(CCCC(=O)c2ccccc2C)CC1
[1]
  Potency: 20.5 µM (active)
[2]
  Potency: 16.3 µM (active)
[3]
  Potency: inactive

## CC(=O)C1=C(C)N(c2cccc(C(F)(F)F)c2)C(=O)N[C@H]1c1ccc(C#N)nc1
[1]
  activity change, negative = viability loss: -10.2% [at 9.23 µM]
[2]
  activity change, negative = cell killing: -17.1% [at 9.23 µM]
[3]
  Potency: inactive

## CC1=C(C(=O)O)/C(=C/CO[C@@H]2O[C@H](COC(=O)/C=C/c3ccc(O)cc3)[C@@H](O)[C@H](O)[C@H]2O)C(O)C1 (stereo partly drawn)
[1]
  Potency: inactive
[2]
  Potency: inactive
[3]
  Potency: inactive

## C=CC(C)(C)c1[nH]c2ccccc2c1C[C@@H]1NC(=O)[C@H](Cc2c[nH]c3ccccc23)NC1=O
[1]
  Potency: inactive
[2]
  Potency: inactive
[3]
  Potency: inactive

## C[C@@H]1O[C@@H](O[C@H]2[C@H](O)[C@@H](O[C@@H]3O[C@H](CO)[C@@H](O)[C@H](O[C@@H]4O[C@H](CO)[C@@H](O)[C@H](O)[C@H]4O)[C@H]3O)[C@H](O[C@H]3CC[C@@]4(C)C(=CC[C@@H]5C4CC[C@@]4(C)C5C[C@@H]5OC6(CC[C@@](C)(CO[C@@H]7O[C@H](CO)[C@@H](O)[C@H](O)[C@H]7O)O6)[C@@H](C)[C@@H]54)C3)O[C@@H]2CO)[C@H](O)[C@H](O)[C@H]1O (stereo partly drawn)
[1]
  activity change, negative = viability loss: -19.9% [at 9.23 µM]
[2]
  activity change, negative = cell killing: -26.3% [at 9.23 µM]
[3]
  activity, negative = inhibition: -7.69% [at 9.52 µM]

## CC(=O)C1=CCC2C3CCC4CC(O[C@@H]5O[C@H](CO)[C@@H](O[C@@H]6O[C@@H](C)[C@H](O)[C@@H](O)[C@H]6O)[C@H](O)[C@H]5O[C@@H]5O[C@H](CO)[C@@H](O)[C@H](O)[C@H]5O)CCC4(C)C3CCC12C (stereo partly drawn)
[1]
  Potency: inactive
[2]
  Potency: inactive
[3]
  Potency: inactive

## CC1CC(O)C2(OC1=O)OC1C(O)C3C4CCC5CC(OC6OC(CO)C(O)C(O)C6OC6OC(C)C(O)C(O)C6O)CCC5(C)C4CCC3(C)C1C2C (stereo not drawn)
[1]
  Potency: inactive
[2]
  Potency: inactive
[3]
  Potency: inactive

## CC1(C)CC[C@]2(C(=O)O[C@@H]3O[C@H](CO)[C@@H](O)[C@H](O)[C@H]3O)CC[C@]3(C)C(=CCC4[C@@]5(C)C[C@@H](O)[C@H](O)[C@](C)(C=O)C5CC[C@]43C)[C@@H]2[C@@H]1O (stereo partly drawn)
[1]
  Potency: inactive
[2]
  Potency: inactive
[3]
  Potency: inactive

## C=C(CO)C12OC1C1(C)C(=CC2=O)C(O)C(O)CC1C (stereo not drawn)
[1]
  Potency: inactive
[2]
  Potency: inactive
[3]
  Potency: inactive

## CC1=C2C[C@H]3O[C@@]3(C)CCC3O[C@@]3(C)C[C@@]2(O)OC1=O (stereo partly drawn)
[1]
  Potency: inactive
[2]
  Potency: inactive
[3]
  Potency: inactive

## CC(=O)/C=C/[C@H]1[C@](C)(O)[C@@H](O)[C@H](OC(C)=O)C2C(C)(C)CCC[C@@]21C (stereo partly drawn)
[1]
  Potency: inactive
[2]
  Potency: inactive
[3]
  Potency: inactive

## C=C[C@H]1C(O[C@@H]2O[C@H](CO)[C@@H](O)[C@H](O)[C@H]2O)OC=C2C(=O)N3CCc4c([nH]c5ccccc45)C3CC21 (stereo partly drawn)
[1]
  Potency: inactive
[2]
  Potency: inactive
[3]
  Potency: inactive

## C=C(C(=O)OC)C1C(O)CC2(C)C(O)CCC(=O)C2C1O (stereo not drawn)
[1]
  Potency: inactive
[2]
  Potency: inactive
[3]
  Potency: inactive

## C=C[C@@H]1[C@H](O[C@@H]2O[C@H](CO)[C@@H](O)[C@H](O)[C@H]2O)OC=C(C(=O)O)[C@H]1CCOC(=O)/C=C/c1ccc(O)c(O)c1
[1]
  Potency: inactive
[2]
  Potency: inactive
[3]
  Potency: inactive

## CC(=O)OC1CC2C3(C)CCC(OC(=O)CC(=O)O)C(C)(C)C3CCC2(C)C2(C)CCC(C3(C)CCC(=O)O3)C12 (stereo not drawn)
[1]
  Potency: inactive
[2]
  Potency: inactive
[3]
  Potency: inactive

## CC1CCC2(OC1)OC1CC3C4CC=C5CC(O)CC(O[C@@H]6OC[C@@H](O)[C@H](O)[C@H]6O)C5(C)C4CCC3(C)C1(O)C2C (stereo partly drawn)
[1]
  Potency: inactive
[2]
  Potency: inactive
[3]
  Potency: inactive

## CC1(C)CC[C@]2(C(=O)O)CC[C@]3(C)C(=CCC4[C@@]5(C)CC[C@H](O[C@@H]6O[C@H](C(=O)O)[C@@H](O[C@@H]7OC[C@@H](O)[C@H](O)[C@H]7O)[C@H](O)[C@H]6O)C(C)(C)C5CC[C@]43C)C2C1O (stereo partly drawn)
[1]
  Potency: inactive
[2]
  Potency: inactive
[3]
  Potency: inactive

## COc1cc(O)cc(C)c1C(=O)O[C@H]1[C@@H](OC(C)=O)[C@H](n2ccc(=O)[nH]c2=O)O[C@@H]1CO
[1]
  Potency: inactive
[2]
  Potency: inactive
[3]
  Potency: inactive

## CC1C(=O)CC2C3CCC(C(=O)O)C12CC3(C)CO (stereo not drawn)
[1]
  Potency: inactive
[2]
  Potency: inactive
[3]
  Potency: inactive

## C=C1C[C@@]23CCC4[C@@](C)(CCC[C@@]4(C)C(=O)OC)C2CC[C@@H]1C3 (stereo partly drawn)
[1]
  Potency: inactive
[2]
  Potency: inactive
[3]
  Potency: inactive

## C=C1CN(Cc2ccc(C(=O)Nc3ccccc3N)cc2)C(=O)c2ccccc21
[1]
  Potency: 0.23 µM (active)
[2]
  Potency: 0.23 µM (active)
[3]
  Potency: inactive

## C/C=C/c1ccc(O[C@@H]2O[C@H](CO)[C@@H](O)[C@H](O)[C@H]2O)c(OC)c1
[1]
  Potency: inactive
[2]
  Potency: inactive
[3]
  Potency: inactive

## CC1=C(C)C(=O)OC(C(C)C2CCC3C4C5OC5C5(O)CC(OC6OC(CO)C(OC7OC(C)C(O)C(O)C7O)C(O)C6O)CC(O)C5(C)C4CCC23C)C1 (stereo not drawn)
[1]
  Potency: inactive
[2]
  Potency: inactive
[3]
  Potency: inactive

## C=C1CCC2C(C)(C(=O)O)CCCC2(C)C1CCC(C)CC(=O)O (stereo not drawn)
[1]
  Potency: inactive
[2]
  Potency: inactive
[3]
  Potency: inactive

## COc1c2c(c(CO)c3c1C(=O)OC3)OC1(C)CCC3(O)C(C)(C)OC(=O)CCC3(C)C1C2 (stereo not drawn)
[1]
  Potency: inactive
[2]
  Potency: inactive
[3]
  Potency: inactive

## CC(C)(C)c1ccc(S(=O)(=O)Nc2ccc(Cl)cc2C(=O)c2cc[n+]([O-])cc2)cc1
[1]
  Potency: inactive
[2]
  Potency: inactive
[3]
  Potency: inactive

## CC(=O)O[C@@H]1[C@@H](CO)O[C@@](CO)(O[C@H]2O[C@H](COC(=O)/C=C/c3ccccc3)[C@@H](O)[C@H](O)[C@H]2O)[C@H]1O
[1]
  Potency: inactive
[2]
  Potency: inactive
[3]
  Potency: inactive

## C=C1C(=O)O[C@H](CCC)[C@H]1C(=O)O
[1]
  Potency: inactive
[2]
  Potency: inactive
[3]
  Potency: inactive

## CC12CCC3c4ccc(O)cc4CCC3C1CC(OC1OC(C(=O)O)C(O)C(O)C1O)C2O (stereo not drawn)
[1]
  Potency: inactive
[2]
  Potency: inactive
[3]
  Potency: inactive

## C(#Cc1nc2ncccc2nc1OCCN1CCCC1)c1ccccc1
[1]
  Potency: 2.58 µM (active)
[2]
  Potency: 2.3 µM (active)
[3]
  Potency: inactive

## O=C(OC[C@@]1(O)CO[C@@H](O[C@H]2[C@H](Oc3ccc(O)cc3)O[C@H](CO)[C@@H](O)[C@@H]2O)[C@@H]1O)c1ccc(O)cc1
[1]
  Potency: inactive
[2]
  Potency: inactive
[3]
  Potency: inactive

## COc1cc(/C=C/C=O)cc(OC)c1O[C@@H]1O[C@H](CO)[C@@H](O)[C@H](O)[C@H]1O
[1]
  Potency: inactive
[2]
  Potency: inactive
[3]
  Potency: inactive

## C=C1CCC2C(C)(COC(C)=O)CCCC2(C)C1CCC(C)CC(=O)O (stereo not drawn)
[1]
  Potency: inactive
[2]
  Potency: inactive
[3]
  Potency: inactive

## O=C1NC(Cc2c[nH]c3ccccc23)C(=O)NC1Cc1cnc[nH]1 (stereo not drawn)
[1]
  Potency: inactive
[2]
  Potency: inactive
[3]
  Potency: inactive

## COc1ccc(N(C)c2nc(C)nc3ccccc23)cc1
[1]
  Potency: 0.0132 µM (active)
[2]
  Potency: 0.0118 µM (active)
[3]
  Potency: inactive

## CC(CO)C1CCC2(C)CC3C(CO)CC(O)C3C(C)(O)C/C=C/12 (stereo not drawn)
[1]
  Potency: inactive
[2]
  Potency: inactive
[3]
  Potency: inactive

## CC1(C)CCC2(C(=O)OC3OCC(O)C(O)C3O)CCC3(C)C(=CCC4C5(C)CC(O)C(OC6OC(COC7OCC(O)C(O)C7O)C(O)C(O)C6O)C(C)(C)C5CCC43C)C2C1 (stereo not drawn)
[1]
  activity change, negative = viability loss: -10.4% [at 9.23 µM]
[2]
  activity change, negative = cell killing: -0.57% [at 9.23 µM]
[3]
  Potency: inactive

## O=C(O)c1cc(I)ccc1NC(=O)[C@H](Cc1ccccc1)NCc1ccccc1
[1]
  Potency: inactive
[2]
  Potency: inactive
[3]
  Potency: inactive

## O=C(Nc1ccn[nH]1)c1c(F)cccc1F
[1]
  Potency: inactive
[2]
  Potency: inactive
[3]
  Potency: inactive

## CC(C)=CCC/C(C)=C/CO[C@@H]1O[C@H](CO)[C@@H](OC(=O)/C=C/c2ccc(O)cc2)[C@H](O[C@@H]2O[C@@H](C)[C@H](O)[C@@H](O)[C@H]2O)[C@H]1O
[1]
  Potency: inactive
[2]
  Potency: inactive
[3]
  Potency: inactive

## COc1cc(C(=O)OC[C@@]2(O)CO[C@@H](O[C@H]3[C@H](Oc4ccc(C(=O)O)cc4OC)O[C@H](CO)[C@@H](O)[C@@H]3O)[C@@H]2O)ccc1O
[1]
  Potency: inactive
[2]
  Potency: inactive
[3]
  Potency: inactive

## C/C(=C\CCC1(C)C2CCC(C2)C1(C)O)C(=O)O (stereo not drawn)
[1]
  Potency: inactive
[2]
  Potency: inactive
[3]
  Potency: inactive

## COc1cc(C)c(C(=O)Oc2cc(C)c(C(=O)Oc3cc(C)c(C(=O)NC(C)C(=O)O)c(O)c3)c(O[C@@H]3O[C@H](CO)[C@@H](O)[C@H](O)[C@H]3OC(C)=O)c2)c(OC)c1 (stereo partly drawn)
[1]
  Potency: inactive
[2]
  Potency: inactive
[3]
  Potency: inactive

## C/C1=C\[C@H]2OC(=O)[C@@H](C)[C@@H]2CC/C(C(=O)O)=C/CC1
[1]
  Potency: inactive
[2]
  Potency: inactive
[3]
  Potency: inactive

## O=C1CCC=CC1(O)C(=O)OCc1ccccc1O[C@@H]1O[C@H](CO)[C@@H](O)[C@H](O)[C@H]1O (stereo partly drawn)
[1]
  Potency: 12.6 µM (active)
[2]
  Potency: 5.02 µM (active)
[3]
  Potency: inactive

## CCCOC(c1cc2nccc(C(=O)O)c2[nH]1)c1ccccc1Cl (stereo not drawn)
[1]
  Potency: inactive
[2]
  Potency: inactive
[3]
  Potency: inactive

## CC12CCC3c4ccc(OC5OC(C(=O)O)C(O)C(O)C5O)cc4CCC3C1CCC2O (stereo not drawn)
[1]
  Potency: inactive
[2]
  Potency: inactive
[3]
  Potency: inactive

## COC(=O)C[C@H]1C(C)(C)[C@H](OC(=O)C(C)C)[C@@]2(O)C(=O)[C@]1(C)C1CC[C@]3(C)C(CC(=O)O[C@H]3c3ccoc3)[C@]13O[C@@H]32 (stereo partly drawn)
[1]
  Potency: inactive
[2]
  Potency: inactive
[3]
  Potency: inactive

## C/C(=C\C=C\C(C)C1CCC2(C)C3CCC4C(C)(C)C(=O)CCC45CC35CCC12C)C(=O)O (stereo not drawn)
[1]
  Potency: inactive
[2]
  Potency: inactive
[3]
  Potency: inactive

## C[C@@H]1O[C@@H](O[C@@H]2CO[C@@H](O[C@H]3CC[C@@]4(C)C(CC[C@]5(C)C4CC=C4[C@@H]6CC(C)(C)CC[C@]6(C(=O)O[C@@H]6O[C@H](CO)[C@@H](O)[C@H](O)[C@H]6O)CC[C@]45C)[C@]3(C)CO)[C@H](O)[C@H]2O[C@@H]2O[C@H](CO)[C@@H](O)[C@H](O)[C@H]2O)[C@H](O)[C@H](O)[C@H]1O (stereo partly drawn)
[1]
  activity change, negative = viability loss: -16% [at 9.23 µM]
[2]
  activity change, negative = cell killing: -18.1% [at 9.23 µM]
[3]
  Potency: inactive
